Assay outcomes deposited in PubChem BioAssay by several laboratories.
Rows were chosen to be rich in hits. Some 2.8% of all compounds tested hit in one or more screens of this group.
HSP90 refold inh: HSP90 refolding inhibition in rabbit reticulocyte lysate; luciferase refolding luminescence, 3 h; inhibition, % at 5.6 µM; 290,000 tested, 0.91% active; AID 1789;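 active = inhibition above the screen-wide mean plus 3 SD, computed separately per campaign, cut at about 16% in these data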;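 note: 0% = DMSO wells and 100% = 60 µM geldanamycin wells; inhibitors lower the luminescence because luciferase stays unfolded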
SENP8 block-1: blocks human SENP8 cleavage of Nedd8 substrate. Q96LD8. recombinant SENP8, Nedd8 substrate fluorescence. inhibition, % at 20 µM. 360,000 tested, 0.64% active; in the data active = inhibition mostly above about 40%, no sharp cut-off; inactive = mostly below about 27%
SENP7 block: SENP7 protease inhibition; AID 434973; 330,000 tested, 1.5% active; recombinant SENP7, Z-RLRGG-aminoluciferin luminescence, 40 min; inhibition, % at 5 µM; Q9BQF6;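 active = inhibition above about 50% at the single test dose, limit read from the data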;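 note: plate controls were DMSO with enzyme for no effect and no enzyme buffer wells for full effect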
SENP6 block: SENP6 protease inhibition. Q9GZR1. Recombinant SENP6 catalytic domain, aminoluciferin luminescence. inhibition, % at 10 µM. 330,000 tested, 1.8% active;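 active = inhibition above about 50% at the single tested dose, limit read from the data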;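 note: plate controls were DMSO wells with enzyme for no effect and DMSO wells lacking enzyme for full effect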
Target sequence (Q9GZR1 628-1112 limits assumed): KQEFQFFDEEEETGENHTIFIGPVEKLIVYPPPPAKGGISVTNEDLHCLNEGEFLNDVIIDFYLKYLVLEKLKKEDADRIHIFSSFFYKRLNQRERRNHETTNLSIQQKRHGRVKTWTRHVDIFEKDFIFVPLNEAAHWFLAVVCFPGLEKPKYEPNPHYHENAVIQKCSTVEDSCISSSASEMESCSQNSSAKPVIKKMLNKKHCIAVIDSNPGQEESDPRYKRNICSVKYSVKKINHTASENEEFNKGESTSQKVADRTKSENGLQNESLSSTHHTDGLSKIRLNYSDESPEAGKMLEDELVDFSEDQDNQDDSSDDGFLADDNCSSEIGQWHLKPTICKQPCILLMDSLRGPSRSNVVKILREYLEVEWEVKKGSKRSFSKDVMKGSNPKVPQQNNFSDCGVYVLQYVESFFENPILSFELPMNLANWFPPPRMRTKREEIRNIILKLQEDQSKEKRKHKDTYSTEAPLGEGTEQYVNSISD
Platelet DG rel: modulates dense granule release in human platelets; human platelet-rich plasma, SFLLRN dense granule ATP release, luminescence; 300,000 tested, 0.22% active; inhibition, %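 (compounds screened at 7.5 µM in platelet-rich plasma)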;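 active = mean replicate score, as percent of positive control, at or above 50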
SENP8 block-2: SENP8 protease inhibition; Q96LD8; purified SENP8, Z-RLRGG-aminoluciferin cleavage, luminescence; inhibition, % at 10 µM; 330,000 tested, 1.2% active; in the data active = inhibition above about 50%
SENP8 conf: confirmation of human SENP8 protease inhibitors; shares compounds with SENP7 block; Recombinant SENP8, Z-RLRGG-aminoluciferin luminescence, 60 min; inhibition, % at 12.5 µM; 6,200 tested, 40% active; AID 488912;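 active = mean inhibition across replicates above about 50%, limit read from the data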
SENP6 confirm: human SENP6 inhibition, confirmed | AID 488915 | 6,200 tested, 58% active | recombinant SENP6, Z-RLRGG-aminoluciferin luminescence | shares compounds with SENP7 block | inhibition, % at 12.5 µM
SENP7 confirm: human SENP7 inhibition, confirmed | shares compounds with SENP7 block | recombinant SENP7, Z-RLRGG-aminoluciferin luminescence, 40 min | inhibition, % at 12.5 µM | 6,200 tested, 69% active
Casp3 select: selectivity test for SENP inhibitors: human caspase-3 inhibition; inhibition, % at 12.5 µM; shares compounds with SENP7 block; 6,200 tested, 60% active; purified caspase-3, Z-DEVD-aminoluciferin luminescence, 60 min;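 active = mean inhibition above about 50%, limit read from the data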;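 note: plate controls were enzyme with DMSO for no effect and wells without caspase-3 for full effect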
SENP luc ctr: counter-screen for SENP inhibitors: luminescence interference. inhibition, % at 12.5 µM. 6,200 tested, 39% active. AID 488919. shares compounds with SENP7 block. Pre-incubated SENP8/Z-RLRGG-aminoluciferin, luciferase luminescence interference;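 active = mean inhibition above about 50% when retested at one dose, limit read from the data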;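 note: plate controls were DMSO wells with completed reaction for no effect and substrate without enzyme for full effect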
* hit, by the source's call.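 Rule for the calls, unless noted: active = mean inhibition above about 50% in the one-dose retest (limit read from the data); inactive = the rest.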

How did COC(=O)c1ccc(CSc2nc3ccc(S(=O)(=O)N4CCOCC4)cc3[nH]2)cc1 do in these assays?
HSP90 refold inh: -3; SENP8 block-1: -1; SENP7 block: -2; SENP6 block: 0; Platelet DG rel: 13; SENP8 block-2: -2

What do the screens show for `N/C(=N\OC(=O)c1ccc2ccccc2c1)c1ccncc1`?
HSP90 refold inh: 5; SENP8 block-1: -12; SENP7 block: 67*; SENP6 block: 47; Platelet DG rel: -4; SENP8 block-2: 56*; SENP8 conf: 70*; SENP6 confirm: 71*; SENP7 confirm: 90*; Casp3 select: 77*; SENP luc ctr: 73*

How did Cc1ccc(NC(=O)c2ccoc2C)cc1C do in these assays?
HSP90 refold inh: -8; SENP8 block-1: 16; SENP7 block: 97*; SENP6 block: 92*; Platelet DG rel: 49; SENP8 block-2: 92*; SENP8 conf: -2; SENP6 confirm: 94*; SENP7 confirm: 101*; Casp3 select: 96*; SENP luc ctr: 93*

Results for COc1ccc(/C=C2\SC(=S)N(CCC(=O)Nc3ccc(C(=O)O)cc3)C2=O)cc1 ?
HSP90 refold inh: -4; SENP8 block-1: 18; SENP7 block: -5; SENP6 block: 13; Platelet DG rel: -12; SENP8 block-2: 31

What do the screens show for `O=C(NN=c1c(=O)c2ccccc2c1=O)c1ccccc1`?
HSP90 refold inh: 4; SENP8 block-1: 69*; SENP7 block: 84*; SENP6 block: 76*; Platelet DG rel: 3; SENP8 block-2: 71*; SENP8 conf: -16; SENP6 confirm: 71*; SENP7 confirm: 19; Casp3 select: -3; SENP luc ctr: 3

Results for Cc1cc(C)n2nc(/C(C#N)=C/c3ccccn3)c(C#N)c2n1 ?
HSP90 refold inh: 0; SENP8 block-1: -232; SENP7 block: -5; SENP6 block: 4; Platelet DG rel: 7; SENP8 block-2: -7

How did COc1n[nH]c(C(=O)Nc2cc(Cl)ccc2Cl)c1[N+](=O)[O-] do in these assays?
HSP90 refold inh: -4; SENP8 block-1: 14; SENP7 block: 10; SENP6 block: 55*; Platelet DG rel: 6; SENP8 block-2: 7; SENP8 conf: 19; SENP6 confirm: 18; SENP7 confirm: 42; Casp3 select: 26; SENP luc ctr: 6

What do the screens show for `CCc1ccc(OC(=O)Nc2ccccc2)cc1`?
HSP90 refold inh: -3; SENP8 block-1: 4; SENP7 block: 38; SENP6 block: 86*; Platelet DG rel: 1; SENP8 block-2: 78*; SENP8 conf: 91*; SENP6 confirm: 91*; SENP7 confirm: 98*; Casp3 select: 82*; SENP luc ctr: 78*

What do the screens show for `CC1=NN(C(N)=S)C(=O)C1N=Nc1ccc([N+](=O)[O-])cc1` (stereo not given)?
HSP90 refold inh: 0; SENP8 block-1: 26; SENP7 block: 89*; SENP6 block: 90*; Platelet DG rel: 14; SENP8 block-2: 87*; SENP8 conf: 26; SENP6 confirm: 5; SENP7 confirm: -3; Casp3 select: -4; SENP luc ctr: -8

What do the screens show for `CCN(CC)S(=O)(=O)c1ccc(SCC(=O)c2c(N)n(C3CC3)c(=O)[nH]c2=O)nc1`?
SENP8 block-1: 16

What do the screens show for `COc1cc(NC(=O)c2cccc(Br)c2)nc(OC)n1`?
HSP90 refold inh: 1; SENP8 block-1: 11; SENP7 block: 37; SENP6 block: 54*; Platelet DG rel: 9; SENP8 block-2: 26; SENP8 conf: 39; SENP6 confirm: 36; SENP7 confirm: 68*; Casp3 select: 40; SENP luc ctr: 38

Results for COc1ccc2c(c1)Cc1sc(NC(=O)c3ccco3)nc1-2 ?
HSP90 refold inh: -2; SENP8 block-1: -14; SENP7 block: 95*; SENP6 block: 92*; Platelet DG rel: -1; SENP8 block-2: 88*; SENP8 conf: 27; SENP6 confirm: 46; SENP7 confirm: 87*; Casp3 select: 64*; SENP luc ctr: 78*

How did COc1ccc(Cn2c(C3CC3)nc3ccc(NC(=O)c4cccnc4)cc3c2=O)cc1 do in these assays?
HSP90 refold inh: 6; SENP8 block-1: -37; SENP7 block: 3; SENP6 block: -10; Platelet DG rel: -10; SENP8 block-2: 1

How did Cc1ccc2nsnc2c1NC(=O)c1ccc([N+](=O)[O-])cc1 do in these assays?
HSP90 refold inh: 0; SENP8 block-1: 21; SENP7 block: -7; SENP6 block: 5; Platelet DG rel: 0; SENP8 block-2: -4

Results for CCN(CC)CC(=O)Nc1scc2c1c(=O)oc1ccccc12 ?
HSP90 refold inh: 1; SENP8 block-1: -14; SENP7 block: -1; SENP6 block: 1; Platelet DG rel: -16; SENP8 block-2: 1

What do the screens show for `O=C1CN(C(=O)c2ccc(Cl)c(S(=O)(=O)N3CCc4ccccc43)c2)c2ccccc2N1`?
HSP90 refold inh: -3; SENP8 block-1: 9; SENP7 block: 7; SENP6 block: 61*; Platelet DG rel: -4; SENP8 block-2: 4; SENP8 conf: -6; SENP6 confirm: -8; SENP7 confirm: -8; Casp3 select: -4; SENP luc ctr: -4

How did Cc1cccc2c(=O)cc(C)n(CC(N)=O)c12 do in these assays?
HSP90 refold inh: -1; SENP8 block-1: 18; SENP7 block: 1; SENP6 block: 1; Platelet DG rel: 0; SENP8 block-2: 2

Results for O=C(Nc1cccc(Cl)c1)c1ccccc1 ?
SENP8 block-1: 8; SENP7 block: 48; SENP6 block: 49; SENP8 block-2: 42

How did Cc1ccc(-c2cnn(-c3cccc([N+](=O)[O-])c3)c2N)cc1 do in these assays?
HSP90 refold inh: -5; SENP8 block-1: 11; SENP7 block: 53*; SENP6 block: 52*; Platelet DG rel: 3; SENP8 block-2: 20; SENP8 conf: 28; SENP6 confirm: 28; SENP7 confirm: 71*; Casp3 select: 38; SENP luc ctr: 2

What do the screens show for `Oc1ccc(-c2csc(Nc3ccccn3)n2)cc1O`?
HSP90 refold inh: -3; SENP8 block-1: -11; SENP7 block: 37; SENP6 block: 87*; Platelet DG rel: -1; SENP8 block-2: 61*; SENP8 conf: 78*; SENP6 confirm: 79*; SENP7 confirm: 92*; Casp3 select: 49; SENP luc ctr: 81*
